# High-throughput results (PubChem BioAssay)
# The list is not random: actives were taken first. Their share in the collection is about 2.6%.
# FLuc inh – inhibitors of firefly luciferase | Potency, µM (top dose mostly 57.1 µM), inactives show at the highest dose activity change, negative = inhibition, most hits filed as inhibitors | hit rate 2.2% among 72,000 | AID 411 | purified firefly luciferase, luminescence, 8 min; also: nearly all actives have a fitted effect of over 40% in size
# Target sequence (P08659 whole entry, looked up): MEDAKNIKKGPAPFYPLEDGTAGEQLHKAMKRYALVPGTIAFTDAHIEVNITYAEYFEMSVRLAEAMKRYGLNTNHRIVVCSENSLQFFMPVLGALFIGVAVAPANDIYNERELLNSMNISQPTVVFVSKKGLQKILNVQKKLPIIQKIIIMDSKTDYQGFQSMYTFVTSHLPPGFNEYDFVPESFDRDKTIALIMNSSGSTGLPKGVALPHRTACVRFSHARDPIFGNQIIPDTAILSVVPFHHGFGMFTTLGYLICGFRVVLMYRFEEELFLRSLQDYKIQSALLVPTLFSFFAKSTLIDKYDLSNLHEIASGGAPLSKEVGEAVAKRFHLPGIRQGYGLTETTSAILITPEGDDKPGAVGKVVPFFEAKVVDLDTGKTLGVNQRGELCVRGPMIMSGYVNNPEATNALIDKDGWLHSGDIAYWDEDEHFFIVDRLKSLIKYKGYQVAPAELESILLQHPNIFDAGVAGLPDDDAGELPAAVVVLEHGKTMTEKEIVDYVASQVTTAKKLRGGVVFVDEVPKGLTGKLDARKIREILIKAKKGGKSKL
#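 Substrate buffer containing 10 uM ATP (pH 7.2 imidazole, Mg2+, KCl, detergent, BSA) is dispensed, compound pinned in, then luciferase/luciferin detector mix added. After 8 min at ambient temperature, light output is measured.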
# p53ts 39C kill – kills p53ts cells at the nonpermissive temperature. H1299-p53A138V viability at 39C, ATP luminescence, 24 h. Potency, µM (top dose mostly 46.1 µM), without a hit: at the top dose activity change, negative = cell killing, actives largely listed as cytotoxic. hit rate 1.5% among 130,000. AID 902; also: nearly all actives have a fitted effect of over 55% in size
# p53ts 32C kill – cytotoxicity in p53ts cells at permissive temperature | H1299-p53A138V at 32C, ATP luminescence viability, 24 h | Potency, µM (top dose mostly 46.1 µM), for inactives: top-dose activity change, negative = cytotoxicity, actives largely listed as cytotoxic | hit rate 0.93% among 130,000 | AID 924;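 also: 0% = DMSO and -100% = full killing by reference compound; nearly all actives have a fitted effect of over 55% in size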
#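 H1299-p53 A138V cells (temperature-sensitive p53) exposed 24 h to up to 46 uM compound at 32C, where p53 is wild-type in conformation. Viability read as ATP luminescence and normalised to DMSO and 100 uM tamoxifen. AC50 fitted with the Hill equation.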
# * hit, by the source's call; ? = inconclusive; / = no result shown; ! = repeats disagree; [ ] = dose if it differs, or a comment. Calls follow the shape of the dose curve; as a rule, active = well fitted curve in the direction sought with a large enough effect; inconclusive = small, poorly fitted or top-dose-only effect, or another doubt; inactive = no such curve, though single readings can be large; an effect the other way counts as inactive or inconclusive. Unless noted, % is scaled to controls: 0 for no effect and ±100 for the full control effect; potency is read from the fitted curve at half-maximal effect.
SMILES,FLuc inh,p53ts 39C kill,p53ts 32C kill
CCn1c(SCC(=O)c2cc(C)n(CC3CCCO3)c2C)nc2ccccc21 (centres undefined),-9%,-5%,-6%
CCS(=O)(=O)N1CCc2cc(C(=O)Nc3cc(C(F)(F)F)ccc3Cl)ccc21,/,?,-6%
O=C(Nc1ccc(O)c(C(=O)O)c1)c1ccc2c(c1)C(=O)N(CC1CCCO1)C2=O (centres undefined),13µM*,4%,1%
Cc1ccc(N(C)C(=O)C2CCN(S(=O)(=O)c3cn(C)cn3)CC2)cc1,/,8%,5%
NC(Cn1ccc(=O)c(O)c1)C(=O)O (centres undefined),/,-4%,-11%
COc1ccc(CCN2CCC(CNC(=O)c3cnn(-c4ccccc4)c3C3CCN(C(=O)OC(C)(C)C)CC3)CC2)cc1,/,13µM*,-9%
Cc1ccc(C)c(NC(=O)Cn2c(=O)ccc3cc(S(=O)(=O)N4CCCC4)ccc32)c1,/,-28%,6%
Cc1ccc(CNC(=O)Cn2c3ncccc3c(=O)n2-c2ccc(C)cc2)cc1,/,-12%,5%
CCCCCCCCCCCCC[N+](C)(C)Cc1ccccc1,/,13µM*,16µM*
CCCN1C(=O)C(O)(CC(=O)c2ccc(C(C)C)cc2)c2ccccc21 (centres undefined),/,?,2%
CCCN(CCC)CCCNC(=O)C1CCN(c2nc3ccc(CC)cc3s2)CC1,/,?,13µM*
Cc1cccc(OCC(O)Cn2c(=N)n(CCN3CCCCC3)c3ccccc32)c1 (centres undefined),3%,13µM*,-15%
CCCCC(=O)Nc1cccc(-c2nnc(-c3ccccc3)o2)c1,-2%,7%,3%
COC(=O)Cn1c(CN2CCc3ccccc3C2)nc2c1c(=O)n(C)c(=O)n2C,-2%,?,5µM*
O=C(Nc1ccc2c(c1)OCCO2)c1ccc(CN2CCOCC2)cc1,16µM*,?,?
Cc1ccc2[nH]c(C(=O)O)c(-c3ccccc3)c2c1,-1%,9%,4%
COc1ccc(-c2nc(SCCOc3ccccc3Cl)n3[nH]c(=O)cc3n2)cc1,/,-16%,7%
COc1ccc2[nH]cc(CCNC(=O)c3cnn(-c4ccccc4Cl)c3C3CCN(C(=O)OC(C)(C)C)CC3)c2c1,/,9%,17%
O=C(NCc1cccs1)c1ccc(CSc2nc3cccnc3n2Cc2ccccc2)cc1,/,/,-11%
COc1ccc(C(C)C)cc1S(=O)(=O)NCCc1c(C)[nH]c2ccc(C)cc12,/,?,16%
COc1ccccc1-c1cc(C(F)(F)F)nc(S(=O)(=O)CCCC(=O)Nc2cc(Br)ccc2O)n1,/,?,20µM*
COc1ccccc1Nc1nc(N)nc(-c2cc3ccccc3o2)n1,-23%,-1%,-5%
CCOc1ccccc1NC(=O)CCC(=O)Nc1ccc2nc(N3CCN(C)CC3)cc(C)c2c1,?,-5%,-21%
O=C(Oc1ccc(Cl)cc1)c1cc(-c2ccc3c(c2)OCCO3)on1,/,?,-15%
O=C(Cn1ncc2c(=O)oc3ccccc3c21)NCCN1CCN(c2ccccc2F)CC1,2%,6%,0%
SMILES,FLuc inh,p53ts 39C kill,p53ts 32C kill
Nn1c(-c2cccs2)nc2sc3c(c2c1=O)CCCC3,16µM*,?,10µM*
O=S(=O)(c1ccc(F)cc1)N(Cc1nc(-c2ccc(Cl)cc2)no1)C1CCCCC1,/,-11%,-6%
O=C(NCC12CC3CC(CC(C3)C1)C2)c1cc2n(n1)C(C(F)(F)F)CC(c1ccco1)N2 (centres undefined),-1%,20µM*,-30%
N=C(N)c1ccc(N2CCN(C3CCN(CC(=O)O)CC3)CC2)cc1,/,-5%,-1%
Cc1cc2cc3c(cc2nc1SCC(=O)N1c2ccccc2CC1C)OCO3 (centres undefined),/,7%,1%
COc1ccc(NC(=O)N2CCN(c3cc(-c4noc(C)n4)ccc3C)CC2)c(OC)c1,/,-26%,8%
CCOC(=O)c1c(C)nc2sccn12,0%,9%,15%
O=C1c2ccccc2-c2onc3c(N4CCN(C5CCCCC5)CC4)cc(NCCO)c1c23,/,-5%,-7%
Cc1nc2cc(NC(=O)NCc3ccco3)ccc2n1C,-6%,-3%,-7%
O=C(CSCSCC(=O)Nc1ccc2c(c1)OCO2)Nc1ccc2c(c1)OCO2,-16%,-14%,-14%
c1ccc2c(c1)CCN(Cc1nnnn1Cc1ccc3c(c1)OCO3)C2,-33%,-11%,4%
O=S(=O)(c1ccc2c(c1)CCN2)N1CCCCCC1,/,-7%,-6%
CCc1ccc(C2=CC(c3cccc(C)c3)n3c(nc4ccccc43)N2)cc1 (centres undefined),/,5µM*,8.9µM*
Cc1ccc(NC(=O)N(Cc2cn(C)c3ccccc23)C2CCCCC2)cc1C,/,13µM*,?
Cc1ccc(C(=O)/C=C/Nc2ccccn2)cc1,0.4µM*,/,/
COc1cc(OC)c(-c2nc3cnccc3n2C)cc1OC,1%,1%,6%
Cc1oc(-c2nc3ccccc3n2C)cc1C(=O)c1ccccc1,2.5µM*,4µM*,5µM*
CCc1ccc2nc(N3CCC(C(=O)NCCC(C)C)CC3)sc2c1,/,16µM*,?
COc1ccc(NC(=O)Cn2c(=O)n(-c3ccccc3)c(=O)c3c4c(sc32)CCCC4)cc1,/,25µM*,?
Cc1ccc(C)c(NC(=O)/C(C#N)=C/c2ccc(C(C)C)cc2)c1,/,8%,-6%
Cc1cc(C)c(/C=C2/C(=O)Nc3ccccc32)[nH]1,-5%,?,20%
Cc1cccc(Cn2nnc3c(=O)[nH]c(C4CCCN(C(=O)c5ccc(C(C)(C)C)cc5)C4)nc32)c1 (centres undefined),/,25µM*,?
CCCc1cc2c(n1Cc1ccc(OC)cc1)C(C)C1CN(C(=O)c3ccccc3)C(C)(C(=O)OC)C21 (centres undefined),/,4%,6%
CC1(C)Cc2c(sc3nc(-c4cccs4)n(N)c(=O)c23)CO1,13µM*,?,?
[N-]=[N+]=Nc1nc2c(N)ncnc2n1C1OC(CO)C(O)C1O (centres undefined),/,2.5µM*,2µM*
SMILES,FLuc inh,p53ts 39C kill,p53ts 32C kill
CCOC(=O)c1sc(NC(=O)c2c(C)nn(Cc3ccccc3)c2C)cc1C,5µM*,11%,24%
Cc1ccc(C)c(Cn2cnc3ccccc3c2=O)c1,/,32%,4%
COC(=O)/C=C/S(=O)(=O)c1ccc(NC(C)=O)cc1,-11%,?,?
COc1ccccc1CNC(=O)c1oc2ccc3c(c2c1C)C(=O)CC(C)(C)O3,/,?,-11%
COc1ccccc1CNc1ccnc(-c2ccc(N(C)C)cc2)n1,0%[2.29 µM],?,-24%
COc1ccc(-c2cc(C(=O)N/N=C/c3ccc(OC)c(OC)c3)[nH]n2)cc1,/,-24%,-12%
c1ccc2c[n+](Cc3ccnc4ccccc34)ccc2c1,2%[11.4 µM],-17%[9.22 µM],-15%[9.22 µM]
CCOC(=O)c1oc2ccc(CNCCO)c(Cl)c2c1C,25µM*,-10%,-19%
Cc1cc(C)cc(OCC(=O)NCC2(N(C)C)CCCCC2)c1,/,-6%,3%
COc1ccc(CCNC(=O)c2cc(-c3ccc(C)cc3)nc3n[nH]c(-c4ccccc4)c23)cc1OC,/,-21%,-11%
O=C(/C=C/c1ccc2c(c1)OCO2)c1cccs1,/,20µM*,16µM*
c1ccc(-c2cnc(-c3cccnc3)o2)cc1,-22%,-22%,-29%
CCOc1ccc(-c2nnc(-c3ccccc3)o2)cc1,/,-12%,?
